The values below come from PubChem BioAssay (NCI).

Several values for one entry are separate records, joined by “and”; a condition that tells them apart may be missing. Equal values may be shown once. The panel holds about 83,000 compounds, 20% with a hit somewhere; the sample as a whole holds those more often.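 Each cell line was grown in a 96-well plate and treated with one concentration of compound for 48 hours. Values below 10 were considered active.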 Activity calls are given as the source filed them.

What all share (test): NCI-60 one-dose screen, 48 h (100 = growth as untreated, 0 = no growth, -100 = all killed)
For assay [1], the system named is HCT-15 colon. Conditions: 10 µM unless noted.
In assay [2] the test system is HT29 colon. Conditions: 10 µM unless noted.
For assay [3], the system named is SNB-75 CNS. Conditions: 10 µM unless noted.
Assay [4] concerns SNB-19 CNS.
Assay [5] relates to U251 CNS. As to conditions: 10 µM unless noted.
The test system of assay [6] is PC-3 prostate. Conditions: 10 µM unless noted.
Assay [7] relates to SK-MEL-5 melanoma. As to conditions: 10 µM unless noted.
Assay [8] deals with UACC-62 melanoma.
Assay [9] concerns LOX IMVI melanoma. Conditions: 10 µM unless noted.
Assay [10] deals with SK-MEL-28 melanoma. As to conditions: 10 µM unless noted.
In assay [11] the test system is SK-MEL-2 melanoma. Conditions: 10 µM unless noted.
Assay [12] deals with EKVX NSCLC. As to conditions: 10 µM unless noted.
The subject of assay [13] is SN12C renal. Conditions: 10 µM unless noted.
For assay [14], the system named is UO-31 renal. Conditions: 10 µM unless noted.
The test system of assay [15] is TK-10 renal.
The test system of assay [16] is ACHN renal. Conditions: 10 µM unless noted.
Assay [17] has as its system CAKI-1 renal. Conditions: 10 µM unless noted.
Assay [18] deals with CCRF-CEM leukemia. Conditions: 10 µM unless noted.
For assay [19], the system named is MOLT-4 leukemia. As to conditions: 10 µM unless noted.
The test system of assay [20] is A498 renal. As to conditions: 10 µM unless noted.

In the case of `CC(C)c1ccc2nc3ccc(C(=O)NCCN4CCN(c5ccccc5)CC4)cn3c(=O)c2c1`, the growth in assay [1] is 44.5% (inactive); in assay [2], 38.8% (inactive); in [3], 60.4% (inactive); in assay [4] (10 µM unless noted) it was 78.8% (inactive); in assay [5], 38.2% (inactive); in [6], 56.3% (inactive). The growth is -25.3% (active) in [7]; 62% (inactive) in assay [8] (10 µM unless noted); 56.1% (inactive) in [9]; 69.7% (inactive) in [10]; 75.4% (inactive) in assay [11]; 74.5% (inactive) in assay [12]. In addition, the growth in [13] was 69.9% (inactive); in [14], 50% (inactive); in assay [15] (10 µM unless noted), 93.9% (inactive); in assay [16] it was 72.1% (inactive); in assay [17], 63.4% (inactive); in assay [18] it was 50.7% (inactive). The growth in assay [19] was 38% (inactive).
In the case of `NC(=S)N/N=C\c1nccc2c(C(F)(F)C(F)(F)C(F)(F)F)cccc12`, the growth in [1] was 28.2% (inactive); in assay [2], 8.84% (active); in [3] it was 20.2% (inactive); in assay [4] (10 µM unless noted), 21.8% (inactive); in assay [5] it was -9.91% (active); in [6], 9.51% (active). Also, the growth is -54.7% (active) in [7]; -39.8% (active) in assay [8] (10 µM unless noted); 4.13% (active) in [9]; 25.2% (inactive) in assay [10]; 7.18% (active) in assay [11]; 11.8% (inactive) in assay [12]. Also, the growth in assay [13] is 15.6% (inactive); in [14], -31.9% (active); in [15] (10 µM unless noted), 11.9% (inactive); in [16], -0.888% (active); in [17], -5.07% (active); in assay [18] it was -8.14% (active).
On to `O=C1NC(=O)/C(=C/C=C/c2ccccc2)S1`, for which the growth is 54.1% (inactive) in [1]; 56.6% (inactive) in [2]; 59.7% (inactive) in assay [3]; 28.3% (inactive) in assay [4] (10 µM unless noted); 17.1% (inactive) in assay [5]; 87.5% (inactive) in [6]. The growth in [7] is 25% (inactive); in assay [8] (10 µM unless noted), 1.33% (active); in assay [9] it was 15.8% (inactive); in [11], -6.31% (active); in assay [12], 62.5% (inactive); in assay [13], 50.6% (inactive). In addition, the growth in assay [14] was 34.1% (inactive); in [15] (10 µM unless noted), 91.8% (inactive); in assay [16] it was 9.79% (active); in [17], 25.5% (inactive); in assay [20], 69.7% (inactive).
On to `CC1OC(OC2C(OC3CCC4(C)C(CCC5(C)C4CC=C4C6CC(C)(C)CCC6(CO)C(O)CC45C)C3(C)C)OC(C(=O)O)C(OC3OC(COC4OC(CO)C(O)C(O)C4O)C(O)C(O)C3O)C2O)C(O)C(O)C1O` (stereo unspecified), for which the growth in assay [1] was -47.8% (active); in assay [2] it was -44.6% (active); in [3] it was -84.1% (active); in assay [4] (10 µM unless noted), -87.6% (active); in [5], -80.4% (active); in [6], -74.3% (active). Also, the growth in assay [7] is -94.3% (active); in assay [8] (10 µM unless noted), -69.7% (active); in [9] it was -69.9% (active); in assay [10], -79% (active); in [11], -75.3% (active); in [12] it was -74.8% (active). For the same compound, the growth in assay [13] is -77.7% (active); in [14], -88.7% (active); in assay [15] (10 µM unless noted), -69.3% (active); in assay [16] it was -100% (active); in assay [17], -95.3% (active); in assay [18], -26.3% (active). Also, the growth in [19] was -67% (active).
Take `O=C(O)c1ccc2c3c(ncnc13)-c1ccccc1C2=O`: the growth in assay [1] was 26.8% (inactive); in assay [2], 59.2% (inactive); in [3] it was 20.2% (inactive); in [4] (10 µM unless noted) it was 38.1% (inactive); in assay [5], 60.6% (inactive); in [6], 55.5% (inactive). For the same compound, the growth was -69.3% (active) in assay [7]; 12.6% (inactive) in assay [8] (10 µM unless noted); 21.5% (inactive) in [9]; 88.4% (inactive) in assay [11]; 103% (inactive) in assay [12]; 48.7% (inactive) in [13]. Further, the growth was 62.7% (inactive) in [14]; 120% (inactive) in assay [15] (10 µM unless noted); 73.8% (inactive) in assay [16]; 111% (inactive) in assay [17]; -2.38% (active) in assay [20]; 77.9% (inactive) in [18]. In assay [19], the growth is 96.3% (inactive).
With `Oc1c(Br)cc(Cl)cc1C(c1cc(Cl)cc(Br)c1O)C(Cl)(Cl)Cl`, the growth was 17.2% (inactive) in assay [1]; 10.1% (inactive) in assay [2]; 68.1% (inactive) in assay [3]; 24.7% (inactive) in assay [4] (10 µM unless noted); 15.2% (inactive) in assay [5]; 1.63% (active) in assay [6]. Besides, the growth in assay [7] is -64.6% (active); in assay [8] (10 µM unless noted), 13.3% (inactive); in assay [11], -30.2% (active); in [12], 15.7% (inactive); in assay [13], 10.8% (inactive); in [14] it was 12.6% (inactive). For the same compound, the growth in [15] (10 µM unless noted) is 24.5% (inactive); in assay [16] it was 10.5% (inactive); in assay [17], 1.81% (active).
As to `COc1cc(NS(C)(=O)=O)ccc1Nc1c2ccccc2nc2ccccc12`, the growth is 29.4% [2.5 µM] (inactive) in assay [1]; 43.4% [2.5 µM] (inactive) in assay [2]; 27.9% [2.5 µM] (inactive) in assay [3]; 14.5% (inactive) in assay [4] (2.5 µM); -26% (active) and 28.9% (inactive) and 35.6% (inactive) in assay [4] (10 µM); 18.7% [2.5 µM] (inactive) in [5]. In addition, the growth in [7] was 3.48% [2.5 µM] (active); in [8] (2.5 µM), 29.1% (inactive); in assay [8] (250 µM), -86.2% (active) and -100% (active); in assay [9], 23.8% [2.5 µM] (inactive); in assay [10] it was 52.5% (inactive) and 63.7% (inactive) and 53.8% (inactive); in assay [11], 96.5% [2.5 µM] (inactive). The growth was 58.8% [2.5 µM] (inactive) in assay [12]; 34.3% [2.5 µM] (inactive) in assay [14]; 66.1% (inactive) in [15] (2.5 µM); -95.2% (active) and -100% (active) in [15] (250 µM); 2.39% [2.5 µM] (active) in assay [16]; 16.3% [2.5 µM] (inactive) in assay [17]. In addition, the growth in assay [18] was 3.36% [2.5 µM] (active).
